# Screens (PubChem)
# Cruzain inh Det: cruzain (T. cruzi) inhibition with detergent. P25779. Potency, µM, usual class: inhibitors. AID 1478. 0.43% of 200,000 active. purified cruzain, Z-FR-AMC fluorescence, 0.01% Triton; further: nearly all actives have a fitted effect of over 40% in size
# Target sequence (P25779 123-467 limits assumed): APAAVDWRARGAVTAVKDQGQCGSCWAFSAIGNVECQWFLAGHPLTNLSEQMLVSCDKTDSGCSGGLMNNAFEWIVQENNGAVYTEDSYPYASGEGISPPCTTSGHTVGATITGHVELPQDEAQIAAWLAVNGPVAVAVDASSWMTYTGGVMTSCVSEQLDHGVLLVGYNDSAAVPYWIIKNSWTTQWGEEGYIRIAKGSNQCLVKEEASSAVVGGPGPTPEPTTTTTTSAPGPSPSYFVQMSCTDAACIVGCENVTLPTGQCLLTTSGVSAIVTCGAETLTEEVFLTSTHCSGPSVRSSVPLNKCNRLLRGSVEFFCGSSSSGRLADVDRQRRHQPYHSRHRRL
#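 Detergent-containing arm of a paired screen for aggregation-based inhibition: 0.01% Triton X-100 present. Cruzain at 1.5 nM cleaved 2 uM Z-FR-AMC at pH 5.5 with 5 mM DTT; AMC fluorescence gain over 60 s measured activity.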
# Cruzain inh noDet: cruzain (T. cruzi) inhibition without detergent. P25779. purified cruzain, Z-FR-AMC fluorescence, no detergent. Potency, µM, usual class: inhibitors. 2.3% of 200,000 active. AID 1476; further: nearly all actives have a fitted effect of over 40% in size
#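 Detergent-free condition (0.00005% Triton X-100) in acetate buffer pH 5.5 with DTT. 1.5 nM enzyme and compound were pre-mixed 15 min, then 2 uM Z-FR-AMC substrate added; reaction progress from fluorescence change between first and third reads (60 s).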
# Hits are given with their value; n = inactive; u = inconclusive; ! = a repeat was not active. This is a sample that favours compounds with a hit; in the whole collection about 2.5% have one here. The call rests on the fitted dose curve; in most records, active means well fitted curve in the direction sought with a large enough effect; inconclusive means small, poorly fitted or top-dose-only effect, or another doubt; inactive means no such curve, though single readings can be large; an effect the other way counts as inactive or inconclusive.
SMILES,Cruzain inh Det,Cruzain inh noDet
O=C(/C=C/c1ccc(Br)cc1)c1ccc(NC2=NCCCS2)cc1,n,u
O=C(N/N=C/c1cn(-c2ccccc2)nc1-c1cccs1)c1ccc(Cl)cc1,n,13µM
COc1ccc(C(=O)Cn2c(=O)c(-c3cc(C)ccc3NC(C)=O)nc3ccccc32)cc1,n,n
N#Cc1nc(-c2ccc(F)cc2)oc1NCCN1CCOCC1,n,n
CCCCOC(=O)Cn1c(=O)c2c(nc3n2CCCCN3c2ccc(C)cc2)n(C)c1=O,25.1µM,n
CCCSc1nc2c(cnn2-c2ccc(F)cc2)c(=O)[nH]1,n,n
Cc1ccc(NC(=O)COC(=O)Cn2nc(C)c([N+](=O)[O-])c2C)c([N+](=O)[O-])c1,n,n
CCCOc1ccc(C2c3c(oc4ccccc4c3=O)C(=O)N2c2nnc(C(C)C)s2)cc1 (centres undefined),n,n
COc1ccc(OC)c(Nc2nc(-c3sc(NC(=O)c4ccccc4)nc3C)cs2)c1,n,u
CCn1c2ccccc2c2cc(/C=N/NC(=O)c3ccc(O)cc3)ccc21,u,25.1µM
COc1ccccc1N1CCN(C(=O)CSc2ncnc3scc(-c4ccccc4)c23)CC1,n,n
Cc1ccc(-c2cn(-c3cccc(Cl)c3)c(S(=O)(=O)CC(=O)Nc3cccc(C)c3)n2)cc1,n,16µM
CCc1ccc(C(=O)CC2(O)C(=O)N(CCc3ccccc3)c3ccc(Cl)cc32)cc1 (centres undefined),n,n
COc1ccc(C2Nc3ccccc3C(=O)N2Cc2ccco2)cc1COc1ccc(NC(C)=O)cc1 (centres undefined),n,u
COc1ccccc1N1CCN(c2cc(=O)n(-c3ccc(Br)cc3)c(=O)[nH]2)CC1,n,u
CCOC(=O)c1c(NC(=O)C2=C(C)NC(=S)NC2c2ccc(CC)cc2)sc(C)c1C (centres undefined),n,10µM
Cc1[nH]c2c(C)cccc2c1CCNC(=O)c1ccc2c(c1[N+](=O)[O-])C(=O)c1ccccc1C2=O,n,7.9µM
Cc1nc2c(C(=O)NCc3ccc4c(c3)OCO4)cnn2c(C)c1Cc1ccc(F)cc1Cl,n,15.8µM
Cc1cccc(N2CCN(C(=O)Cn3c(=O)c4cccn4c4ccc(F)cc43)CC2)c1C,n,n
COc1ccc(N2CCN(Cc3nc4c(c(=O)[nH]c(=O)n4C)n3Cc3ccccc3)CC2)cc1,n,n
COc1ccc(NC(=O)C2=C(C)Nc3nc(SCc4ccccc4C)nn3C2c2cc(OC)c(O)c(OC)c2)cc1 (centres undefined),n,10µM
Cc1ccc(-c2cc(C(=O)N3CCCc4ccccc43)c3ccccc3n2)cc1,n,31.6µM
COC(=O)c1c(NC(=O)c2cc3nc(-c4ccc(Br)cc4)cc(C(F)(F)F)n3n2)sc2c1CCCC2,n,n
COc1ccccc1NC(=O)C1=C(C)Nc2c(C(=O)Nc3cccc(C)c3)cnn2C1c1ccccc1C (centres undefined),n,u
COc1ccc(OCCn2nnc3sc4c(c3c2=O)CCC(C(C)(C)C)C4)cc1 (centres undefined),n,n
SMILES,Cruzain inh Det,Cruzain inh noDet
Cc1ccc(-c2csc3nc(SCC(N)=O)n(Cc4ccccc4)c(=O)c23)cc1,n,n
COc1ccc(OC)c2sc(NC(=O)c3ccc(Cl)s3)nc12,n,n
COc1ccc(N2C(=O)CS(=O)(=O)C23C(=O)N(Cc2ccccc2)c2ccccc23)cc1 (centres undefined),n,3.2µM
Cc1cc(Nc2cccc(C(F)(F)F)c2)n2nc(C)nc2n1,n,n
C/C(=N\NC(=O)c1ccc([N+](=O)[O-])c(C)c1)c1ccccc1Cl,n,n
CCCN(CC1CC1)c1nc(C)nc(Nc2c(Cl)cc(Cl)cc2Cl)c1Cl,n,25.1µM!
CC(=O)c1sc2c(c1C)c(=O)n(-c1ccc(Cl)cc1)c(=O)n2Cc1ccc(Cl)cc1,n,u
COc1cccc(C(=O)NCC(=O)OCC(=O)Nc2cc(OC)c([N+](=O)[O-])cc2C)c1,22.4µM,u
N=C1/C(=C\c2ccc(-c3cc(Cl)cc(Cl)c3)o2)C(=O)N=C2SC=C(c3ccccc3)N12,n,2.5µM
CCc1ccc(-c2csc(NC(=O)Oc3ccccc3)n2)cc1,n,13µM
COc1ccc(CNC(=O)Cn2c(SCC(=O)Nc3ccc(OC)cc3)nc3ccccc32)cc1,n,n
O=C(Cc1ccccc1)NCC(=O)OCC(=O)c1ccc(Cl)c([N+](=O)[O-])c1,u,15.8µM
C/C(=N\Nc1nc(-c2ccc(C)cc2C)cs1)c1cc2ccccc2oc1=O,n,u
CCc1ccccc1NC(=O)Cn1c(SCc2ccc(F)cc2)nc2ccncc21,n,n
CCn1ccc2cc(S(=O)(=O)N3CCCN(C(=O)Nc4ccc(C)cc4Cl)CC3)ccc21,n,n
COC(=O)c1n[nH]c2ccccc12,n,n
CCOc1ccccc1NC(=O)c1c(NC(=O)CNCc2ccco2)sc2c1CCC2,n,10µM
O=C(/C=C/c1ccccc1)NC(=S)Nc1ccc2c3c(cccc13)CC2,n,13µM
Cc1cc(C)cc(OCC(=O)NCCc2nc3ccccc3[nH]2)c1,15.8µM,n
CCOC(=O)c1ccc(NC(=O)CCc2c(C)nc3c(c(C)nn3C(C)(C)C)c2C)cc1,n,n
COC(=O)c1ccc(NC(=O)CSc2nccn2Cc2ccc(Cl)cc2)cc1,n,n
CCOc1ccc(-c2cn(-c3ccc(C)cc3)c(SCC(=O)Nc3ccc(C)cc3)n2)cc1,n,25µM
Cc1ccc(C)c(CN2C(=O)C3(OCCCO3)c3ccccc32)c1,n,n
